Screening data deposited in PubChem by several laboratories.
The list is not random: actives were taken first. Their share in the collection is about 0.82%.
Cardiac RTF inh: cardiac RTF calcium sensitivity inhibitors, primary screen, biochemical, IANBD-TnC fluorescence, EC70 calcium | Troponin I, cardiac muscle (Homo sapiens) + Troponin T, cardiac muscle (Homo sapiens) + … | IANBD-labeled cardiac RTF, Ca2+ fluorescence | inhibition, % at 7.15 µM | 340,000 tested, 0.12% active;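 active = inhibition above the mean inhibition of all tested compounds plus 3 SD, cut at about 17% in these data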;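 also: assay run at fixed EC70 calcium of 1.6 mM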
RTF Ca sens act: cardiac RTF calcium sensitivity activators, primary screen, biochemical, IANBD-TnC fluorescence, EC20 calcium; AID 493008, 2010; IANBD-labeled TnC RTF fluorescence at EC20 calcium; 0% EC20 calcium, 100% full calcium; activation, % at 7.2 µM; 340,000 tested, 0.24% active; Troponin I, cardiac muscle (Homo sapiens) + Troponin T, cardiac muscle (Homo sapiens) + …;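 active = activation above the mean over all tested compounds plus 3 SD, cut at about 30% in these data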;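 also: rise in fluorescence read as greater calcium sensitivity of cardiac thin filaments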
LANA DNA inh: inhibitors of KSHV C-LANA binding to DNA, primary screen, biochemical, fluorescence polarization, FAM-LBS DNA, MBP-C-LANA, single point | Kaposi's sarcoma herpesvirus LANA C-terminal domain (residues 932-1162) DNA binding | inhibition, % at 9 µM | 340,000 tested, 0.078% active | AID 504423, 2011;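 active = highest replicate inhibition at or above 60% at 9 µM, even if other replicates fall short; inactive = all replicates below 60% inhibition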
Keap1 Nrf2 FP: Keap1-Nrf2 protein-protein interaction inhibitors, primary screen, biochemical, fluorescence polarization, single point; inhibition, % at 9.4 µM; AID 504523, 2011; Keap1 Kelch-Nrf2 peptide fluorescence polarization, 1536-well; 340,000 tested, 0.15% active; in the data active = inhibition above about 12%;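 also: human Keap1 Kelch domain with fluorescein labeled Nrf2 9mer peptide probe; higher means more block of Keap1 binding to Nrf2 peptide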
Target sequence (Q14145 whole entry, looked up, the tested form may be a part): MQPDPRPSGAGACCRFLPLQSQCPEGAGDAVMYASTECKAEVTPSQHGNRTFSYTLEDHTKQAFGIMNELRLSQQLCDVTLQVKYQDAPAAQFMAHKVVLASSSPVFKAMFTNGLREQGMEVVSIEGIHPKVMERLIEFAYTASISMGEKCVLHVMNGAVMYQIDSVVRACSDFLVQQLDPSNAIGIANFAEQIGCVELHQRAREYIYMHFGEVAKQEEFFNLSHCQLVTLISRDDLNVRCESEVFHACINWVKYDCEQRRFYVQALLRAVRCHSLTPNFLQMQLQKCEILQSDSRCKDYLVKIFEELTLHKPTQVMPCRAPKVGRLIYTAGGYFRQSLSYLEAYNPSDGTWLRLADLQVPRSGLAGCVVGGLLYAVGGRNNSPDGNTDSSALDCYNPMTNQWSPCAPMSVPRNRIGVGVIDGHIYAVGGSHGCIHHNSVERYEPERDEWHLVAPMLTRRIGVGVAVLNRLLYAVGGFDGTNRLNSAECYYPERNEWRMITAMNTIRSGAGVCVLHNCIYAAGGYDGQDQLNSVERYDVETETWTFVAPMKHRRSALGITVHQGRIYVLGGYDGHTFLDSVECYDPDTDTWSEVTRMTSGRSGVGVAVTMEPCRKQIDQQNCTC
eLon inh: inhibitors of E. coli Lon protease, primary screen, biochemical, fluorescence polarization. purified E. coli Lon protease. 360,000 tested, 0.42% active. inhibition, % at 7.94 µM. P0A9M0; in the data active = inhibition above about 13%, passing the limit was not always enough
eLon confirm: E. coli Lon protease inhibitor retest, confirmation, biochemical, fluorescence polarization. shares compounds with eLon inh. purified E. coli Lon. inhibition, % at 7.94 µM. 1,400 tested, 31% active. AID 602230, 2012; in the data active = inhibition above about 16%
Each line names hits and unclear results; the compound was inactive in the other large screens (follow-up assays come after a bar, where shown).

Cc1cc2cc(CN3C(=O)c4ccccc4C3=O)ccc2n1C	eLon inh 24.5 | eLon confirm inactive
Cn1c(-c2ccccc2)c(C(=O)CCl)c2ccccc21	none
OC[C@@H]1CN(CCc2ccccc2)C[C@H](n2cnc3c(NCc4ccc(F)cc4)ncnc32)O1	none (no result: Cardiac RTF inh, RTF Ca sens act, LANA DNA inh, Keap1 Nrf2 FP)
COc1ccc2occ(C(=O)c3coc4ccc(O)c(CN(C)C)c34)c2c1	none
COc1cccc(CN2CC(C(=O)N(C)Cc3nc4ccc(F)cc4[nH]3)CCC2=O)c1 (stereo not given)	eLon inh 69 | eLon confirm inactive
N#Cc1ccc(C(=O)N2CCCCC2c2cc(C(=O)Nc3cccc(C#N)c3)no2)cc1 (stereo not given)	none (no result: Cardiac RTF inh, RTF Ca sens act, LANA DNA inh, Keap1 Nrf2 FP)
CCOC(=O)c1sc(NC(=O)C2CC(=O)N(c3ccccc3OC)C2)nc1C (stereo not given)	none
O=C1NC(=S)NC(=O)C1=Cc1ccccc1C(=O)O	none
O=C1c2ccccc2C(=O)N1Cc1ccc2c(c1)OCO2	none
CCN(C(=O)COC(=O)CCCOc1ccc(Cl)cc1C)c1c(N)n(Cc2ccccc2)c(=O)[nH]c1=O	none
O=P1(NC2CCCCC2)OCC2(CO1)COP(=O)(NC1CCCCC1)OC2 (stereo not given)	none
COc1cc([N+](=O)[O-])ccc1NC(=O)CN1CCc2cc(OC)c(OC)cc2C1	eLon inh 42.3 | eLon confirm inactive
Cc1ccc(C(O)c2ncc(-c3cccc(C(F)(F)F)c3)[nH]2)cc1 (stereo not given)	eLon inh 15 (no result: Cardiac RTF inh, RTF Ca sens act, LANA DNA inh, Keap1 Nrf2 FP) | eLon confirm inactive
CCOc1ccccc1NC(=O)Nc1ccc(OC)nc1	eLon inh 22.1 | eLon confirm 16.4
CSc1ccc(/C=C2\C(=N)N3N=C(CC(=O)N4CCOCC4)SC3=NC2=O)cc1	none
COc1ccc(-n2c(=O)/c(=C\c3cccs3)s/c2=C(/C#N)C(=O)NCCN2CCOCC2)cc1	none
O=C(O)c1ccc2c3c(cccc13)C(=O)N(c1ccccc1)C2=O	none
CCOC(=O)c1ccc(NC(=O)c2nc[nH]c2C(=O)N[C@@H](C)CO)cc1	none (no result: Cardiac RTF inh, RTF Ca sens act, LANA DNA inh, Keap1 Nrf2 FP)
COc1ccc(S(=O)(=O)c2c(O)c3ccc(C(=O)Nc4ccccc4Cl)cc3[nH]c2=O)cc1	eLon inh 25 | eLon confirm inactive
Cn1c(-c2ccccc2)c(CCO)c2ccccc21	eLon inh 32.2 | eLon confirm inactive
CN(C)C(=O)c1ccc(NC(=O)c2cccc(-n3cnnn3)c2)cc1	none (no result: Cardiac RTF inh, RTF Ca sens act, LANA DNA inh, Keap1 Nrf2 FP)
Cc1cc2cc(CNC(=O)c3ccco3)ccc2n1C	eLon inh 14.5 | eLon confirm inactive
COc1cc(C(=O)OCC(=O)N2CCOCC2)c([N+](=O)[O-])cc1OC	eLon inh 18.2 | eLon confirm inactive
CCc1ccc2c(c1)NC(=O)C2(C)Cc1ccc(Cl)s1 (stereo not given)	none (no result: Cardiac RTF inh, RTF Ca sens act, LANA DNA inh, Keap1 Nrf2 FP)
CCCCn1nnnc1C(c1cc2ccccc2o1)N1CCN(C(=O)OCC)CC1 (stereo not given)	none (no result: Cardiac RTF inh, RTF Ca sens act, LANA DNA inh, Keap1 Nrf2 FP)
Cc1ccc(C(=O)CCC(=O)OCC(=O)N2CCN(S(=O)(=O)c3ccc(C)cc3C)CC2)cc1	none
CN(C)CCCN1C(=O)c2cccc3c([N+](=O)[O-])ccc(c23)C1=O	eLon inh 131.3 | eLon confirm 43.2
O=C(O)c1nccnc1C(=O)Nc1ccc(Cl)cn1	none
COc1ccc(Cl)cc1N(CC(=O)Nc1ccccc1C(=O)N1CCCC1)S(C)(=O)=O	eLon inh 17.6 | eLon confirm inactive
CCOC(=O)C1=C(N)Oc2cc(O)ccc2C1c1ccc(F)cc1F (stereo not given)	eLon inh 33.5 | eLon confirm inactive
CC1CCCCC1NC(=O)CN1C(=O)c2cccc(N)c2C1=O (stereo not given)	eLon inh 17 | eLon confirm 26
COc1ccc(S(=O)(=O)N(C)CC(=O)NCCN2CCOCC2)cc1C	none
CCN1CC=C2C(C#N)=C(N)C(C#N)(C#N)[C@H](c3cccc(OC)c3OC)[C@H]2C1	RTF Ca sens act 36.4, Keap1 Nrf2 FP 16.0, eLon inh 36.4 | eLon confirm inactive
COc1ccc(/C=C2\Oc3cc(OC(=O)N4CCOCC4)ccc3C2=O)cc1	none
O=C(COc1ccccc1)NCC(=O)Nc1cccc(S(=O)(=O)NC2=NCCC2)c1	none
COc1ccccc1C(=O)Nc1nnc(S(=O)(=O)N2CCN(c3ccc(F)cc3)CC2)s1	none
O=C(c1cc(COc2ccc(F)cc2F)on1)N1C[C@H]2CC[C@H]1C2	eLon inh 23.6 | eLon confirm inactive
Cc1nc(-c2cccc(NC(=O)c3ccc(-n4cccn4)cc3)c2)cs1	none
O=C1CCC(=O)N1c1nc2n(n1)C(c1ccccc1)C=C(c1ccc(Br)cc1)N2 (stereo not given)	none
CCC(CC)C(=O)OCC(=O)Nc1cccc([N+](=O)[O-])c1	eLon inh 16.0 | eLon confirm inactive
CCN(CC)c1ccc2nc3ccc(N)cc3[n+](-c3ccccc3)c2c1	eLon inh 169.6 | eLon confirm 123.9
Cc1ccc(NC2=CC(=O)CC(C)(C)C2)c(N)c1	eLon inh 78.7 | eLon confirm inactive
CSCCC(NS(=O)(=O)c1ccccc1)C(=O)Nc1nccs1 (stereo not given)	none
O=C(Nc1nccs1)[C@@H]1CC=C[C@@H]2CCN(Cc3ccccc3)C(=O)[C@@H]21	none
COc1ccc(NC(=O)CSc2nc(O)cc(=O)n2-c2ccccc2OC)cc1	none
COc1ccc(CNC(=O)/C=C/[C@H]2O[C@@H](n3ccc(=O)[nH]c3=O)[C@H](O)[C@@H]2O)cc1	none (no result: Cardiac RTF inh, RTF Ca sens act, LANA DNA inh, Keap1 Nrf2 FP)
O=C(CCc1nc2ccccc2[nH]1)Nc1ccccc1F	eLon inh 13.9 | eLon confirm inactive
Cc1cccc(C(=O)NN2S(=O)(=O)c3ccccc3S2(=O)=O)c1	eLon inh 17 | eLon confirm inactive
COc1ccc(OC)c(NC(=O)CSc2nncc3ccc(OC)c(OC)c23)c1	eLon inh 50 | eLon confirm inactive
CSCCC(NC(=O)c1ccco1)C(=O)N1CCCCCCC1 (stereo not given)	eLon inh 21.5 | eLon confirm inactive
O=C(COC(=O)CNS(=O)(=O)c1c(F)cccc1F)NC(=O)NC1CCCCC1	eLon inh 27 | eLon confirm inactive
O=C(Nc1ccccc1C(=O)N1CCN(Cc2ccccc2)CC1)c1ccc(F)cc1	eLon inh 22 | eLon confirm inactive
CCc1c(Cl)nc(N)nc1Nc1ccccc1C	none
Cc1ccc(NC(=O)CC2SC3=NCCCN3C2=O)c(C)c1 (stereo not given)	eLon inh 64.0 | eLon confirm 16.9
CC1OC(C(C)(C)C)Cc2[nH][nH]c(=O)c21 (stereo not given)	none (no result: Cardiac RTF inh, RTF Ca sens act, LANA DNA inh, Keap1 Nrf2 FP)
COc1ccc(N=NC2=C(O)CC(C)(C)CC2=O)cc1	none
O=C1CCCC(=O)C1CS(=O)(=O)c1ccccc1	none
